In the supplement of paper PMC8728848:
Only a selection was taken, and the strongest signals are over-represented in it overall.

Experiments:
Assay in all cases: glycan array binding signal (z-score within array); higher = stronger binding
Conditions in all cases: glycan notation: IUPAC condensed, linker removed
[1] = biological target: Fuc(a1-2)Gal(b1-3)GalNAc(b1-3)Gal
Outline: (§1)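 Columns mapping to the same glycan were averaged after glycan names were converted to IUPAC-condensed notation. The data come from 3228 arrays in the Consortium for Functional Glycomics database, limited to those with an available protein sequence. Binding is reported as a within-array Z-score averaged across arrays of one protein sequence and across linkers.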

[2] = biological target: Fuc(a1-2)Gal(b1-3)[Fuc(a1-4)]GlcNAc(b1-2)Man(a1-3)[Fuc(a1-2)Gal(b1-3)[Fuc(a1-4)]GlcNAc(b1-2)Man(a1-3)]Man(b1-4)GlcNAc(b1-4)GlcNAc
Outline: as §1

[3] = biological target: Fuc(a1-2)Gal(b1-3)[Fuc(a1-4)]GlcNAc(b1-3)[Gal(b1-4)GlcNAc(b1-6)]Gal(b1-4)Glc
Outline: as §1

[4] = biological target: Fuc(a1-2)Gal(b1-4)GlcNAc(b1-3)[Fuc(a1-3)[Gal(b1-4)]GlcNAc(b1-6)]Gal(b1-4)Glc
Outline: as §1

[5] = biological target: Fuc(a1-2)Gal(b1-4)[Fuc(a1-3)]GlcNAc
Outline: as §1

[6] = biological target: Fuc(a1-2)Gal(b1-4)[Fuc(a1-3)]GlcNAc(b1-2)[Fuc(a1-2)Gal(b1-4)[Fuc(a1-3)]GlcNAc(b1-4)]Man(a1-3)[Fuc(a1-2)Gal(b1-4)[Fuc(a1-3)]GlcNAc(b1-2)Man(a1-6)]Man(b1-4)GlcNAc(b1-4)GlcNAc
Outline: as §1

[7] = biological target: Fuc(a1-2)[Gal(a1-3)]Gal(b1-3)GlcNAc(b1-2)Man(a1-3)[Fuc(a1-2)[Gal(a1-3)]Gal(b1-3)GlcNAc(b1-2)Man(a1-6)]Man(b1-4)GlcNAc(b1-4)GlcNAc
Outline: as §1

[8] = biological target: Fuc(a1-2)[Gal(a1-3)]Gal(b1-4)GlcNAc(b1-6)GalNAc
Outline: as §1

[9] = biological target: Fuc(a1-2)[GalNAc(a1-3)]Gal
Outline: as §1

[10] = biological target: Fuc(a1-2)[GalNAc(a1-3)]Gal(b1-3)GalNAc(a1-3)[Fuc(a1-2)]Gal(b1-4)GlcNAc
Outline: as §1

[11] = biological target: Fuc(a1-2)[GalNAc(a1-3)]Gal(b1-3)GlcNAc(b1-3)GalNAc
Outline: as §1

[12] = biological target: Fuc(a1-2)[GalNAc(a1-3)]Gal(b1-4)GlcNAc
Outline: as §1

[13] = biological target: Fuc(a1-2)[GalNAc(a1-3)]Gal(b1-4)GlcNAc(b1-3)[Fuc(a1-2)[GalNAc(a1-3)]Gal(b1-4)GlcNAc(b1-6)]GalNAc
Outline: as §1

[14] = biological target: Fuc(a1-2)[GalNAc(a1-3)]Gal(b1-4)GlcNAc(b1-6)GalNAc
Outline: as §1

[15] = biological target: Fuc(a1-2)[GalNAc(a1-4)]Gal(b1-4)GlcNAc
Outline: as §1

Gal(a1-3)Gal(b1-4)GlcNAc = biological target: Gal(a1-3)Gal(b1-4)GlcNAc
Outline: as §1

Gal(b1-2)Gal = biological target: Gal(b1-2)Gal
Outline: as §1

[16] = biological target: Gal(b1-3)GalNAc(b1-3)Gal(a1-4)Gal(b1-4)Glc
Outline: as §1

[17] = biological target: Gal(b1-3)GlcNAc(b1-2)Man(a1-3)[GlcNAc(b1-4)][Gal(b1-3)GlcNAc(b1-2)Man(a1-6)]Man(b1-4)GlcNAc(b1-4)GlcNAc
Outline: as §1

[18] = biological target: Gal(b1-3)GlcNAc(b1-3)GalNAc
Outline: as §1

[19] = biological target: Gal(b1-3)[Fuc(a1-4)]GlcNAc(b1-2)Man(a1-3)[Gal(b1-3)[Fuc(a1-4)]GlcNAc(b1-2)Man(a1-6)]Man(b1-4)GlcNAc(b1-4)[Fuc(a1-6)]GlcNAc
Outline: as §1

[20] = biological target: Gal(b1-3)[Neu5Ac(a2-6)]GalNAc
Outline: as §1

[21] = biological target: Gal(b1-4)GalNAc(b1-3)[Fuc(a1-2)]Gal(b1-4)GlcNAc
Outline: as §1

[22] = biological target: Gal(b1-4)GlcNAc(b1-2)Man(a1-3)[Man(a1-6)]Man(b1-4)GlcNAc(b1-4)GlcNAc
Outline: as §1

[23] = biological target: Gal(b1-4)GlcNAc(b1-2)Man(a1-6)[GlcNAc(b1-2)Man(a1-3)]Man(b1-4)GlcNAc(b1-4)GlcNAc
Outline: as §1

[24] = biological target: Gal(b1-4)GlcNAc(b1-3)Gal(b1-3)GlcNAc
Outline: as §1

[25] = biological target: Gal(b1-4)GlcNAc(b1-3)Gal(b1-4)GlcNAc(b1-2)[Gal(b1-4)GlcNAc(b1-3)Gal(b1-4)GlcNAc(b1-6)]Man(a1-6)[Gal(b1-4)GlcNAc(b1-3)Gal(b1-4)GlcNAc(b1-2)Man(a1-3)]Man(b1-4)GlcNAc(b1-4)GlcNAc
Outline: as §1

[26] = biological target: Gal(b1-4)GlcNAc(b1-3)Gal(b1-4)GlcNAc(b1-2)[Gal(b1-4)GlcNAc(b1-3)Gal(b1-4)GlcNAc(b1-6)]Man(a1-6)[Gal(b1-4)GlcNAc(b1-3)Gal(b1-4)GlcNAc(b1-2)Man(a1-3)]Man(b1-4)GlcNAc(b1-4)[Fuc(a1-6)]GlcNAc
Outline: as §1

[27] = biological target: Gal(b1-4)GlcNAc(b1-3)Gal(b1-4)GlcNAc(b1-3)Gal(b1-4)GlcNAc(b1-3)Gal(b1-4)GlcNAc(b1-3)Gal(b1-4)GlcNAc(b1-2)Man(a1-3)[Gal(b1-4)GlcNAc(b1-3)Gal(b1-4)GlcNAc(b1-3)Gal(b1-4)GlcNAc(b1-3)Gal(b1-4)GlcNAc(b1-3)Gal(b1-4)GlcNAc(b1-2)Man(a1-6)]Man(b1-4)GlcNAc(b1-4)[Fuc(a1-6)]GlcNAc
Outline: as §1

B1: PfulAvr4 (Pseudocercospora fuligena) (protein)
chain: HHHHHHDYKDDDDKTYVQDKTPAFVCPAADIKTTKCLGPKDCLYPSPKTCNGYIQCSPADDSYLTGIIHEMPCPSGLLWNDNKKWCDWPENTTCGLVKSAGATEVDATKQGPTPGKYHG
glycan array binding signal (z-score) [1]: -0.098 | glycan array binding signal (z-score) [2]: 1.42 | glycan array binding signal (z-score) [3]: -0.112 | glycan array binding signal (z-score) [4]: -0.102 | glycan array binding signal (z-score) [5]: -0.091 | glycan array binding signal (z-score) [6]: 0.683 | glycan array binding signal (z-score) [7]: -0.05 | glycan array binding signal (z-score) [8]: -0.112 | glycan array binding signal (z-score) [9]: -0.132 | glycan array binding signal (z-score) [10]: 1.31 | glycan array binding signal (z-score) [11]: -0.06 | glycan array binding signal (z-score) [12]: -0.151 | glycan array binding signal (z-score) [13]: -0.133 | glycan array binding signal (z-score) [14]: -0.129 | glycan array binding signal (z-score) [15]: -0.135 | glycan array binding signal (z-score) (Gal(a1-3)Gal(b1-4)GlcNAc): -0.07 | glycan array binding signal (z-score) (Gal(b1-2)Gal): -0.01 | glycan array binding signal (z-score) [16]: -0.044 | glycan array binding signal (z-score) [17]: 0.682 | glycan array binding signal (z-score) [18]: -0.105 | glycan array binding signal (z-score) [19]: 0.612 | glycan array binding signal (z-score) [20]: 0.215 | glycan array binding signal (z-score) [21]: -0.141 | glycan array binding signal (z-score) [22]: 1.71 | glycan array binding signal (z-score) [23]: -0.136 | glycan array binding signal (z-score) [24]: -0.04 | glycan array binding signal (z-score) [25]: 1.38 | glycan array binding signal (z-score) [26]: -0.13 | glycan array binding signal (z-score) [27]: 0.048
